These results are taken from PubChem BioAssay (NCI).

What all share (test): NCI-60 one-dose screen, 48 h (100 = growth as untreated, 0 = no growth, -100 = all killed)
Holding throughout (settings): 10 µM unless noted

Assay [1] concerns HCT-15 colon.
Assay [2] relates to HT29 colon.
Assay [3] relates to SNB-75 CNS.
In assay [4] the test system is SNB-19 CNS.
Assay [5] concerns U251 CNS.
Assay [6] has as its system PC-3 prostate.
In assay [7] the test system is SK-MEL-5 melanoma.
Assay [8] concerns UACC-62 melanoma.
Assay [9] deals with LOX IMVI melanoma.
Assay [10] deals with SK-MEL-28 melanoma.
For assay [11], the system named is SK-MEL-2 melanoma.
Assay [12] has as its system EKVX NSCLC.
The test system of assay [13] is SN12C renal.
The subject of assay [14] is UO-31 renal.
In assay [15] the test system is TK-10 renal.
In assay [16] the test system is ACHN renal.
Assay [17] concerns CAKI-1 renal.
Assay [18] relates to A498 renal.
In assay [19] the test system is CCRF-CEM leukemia.
The test system of assay [20] is MOLT-4 leukemia.

This is part of a sample that, as a whole, favours compounds with a hit. Of some 83,000 tested, about 20% had one in any assay.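 Step 1: grow cells in 96-well plates. Step 2: add test compound at a single concentration. Step 3: incubate 48 h. Step 4: record percent growth.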 Unmarked numbers belong to inactive results. The source made the active and inactive calls. How the source made its calls: active means growth percent below 10; inactive means the rest.

For the molecule `C=C(c1ccc(C(=O)O)c(F)c1)c1cc2c(cc1C)C(C)(C)C=CC2(C)C`, the growth in [1] was 79.3%; in [2] it was 80.7%; in [3], 89.9%; in assay [4] it was 67.9%; in assay [5], 65.7%; in [6], 70.3%. The growth in [7] is 69.7%; in assay [8], 81.1%; in [9], 81.4%; in assay [10], 98.4%; in assay [11], 87.1%; in [12], 69.9%. In addition, the growth in [13] is 83.1%; in assay [14] it was 81.4%; in [15] it was 94.4%; in assay [16] it was 83.4%; in assay [17], 81.7%; in [18] it was 75.8%. The growth in assay [19] is 85.3%; in assay [20], 87.3%.
In the case of `Cc1nc2ccccc2c(/C=C/c2ccc(Cl)cc2)c1C(=O)/C=C/c1ccccc1`, the growth in [1] was -30.3% (active); in [2], -15.7% (active); in assay [3], 39.7%; in assay [4], -16.2% (active); in [5] it was -74.3% (active); in [6] it was 23.3%. Further, the growth in assay [7] was 13.7%; in assay [8], 0.158% (active); in assay [9] it was -85.3% (active); in assay [10], 8.62% (active); in assay [11] it was -14.1% (active); in [12] it was 31.5%. Besides, the growth was 20.6% in assay [13]; -38% (active) in [14]; 17.7% in assay [15]; 5.92% (active) in [16]; 4.04% (active) in assay [17]; 44% in assay [18]. Moreover, the growth in assay [19] was 6.45% (active); in assay [20], 5.35% (active).
As for `Cc1oc2ccc(O)c(CN3CCCCCC3)c2c1C(=O)Nc1ccc(C(F)(F)F)cc1`, the growth was 45.1% in assay [1]; 80.5% in assay [2]; 50.6% in assay [3]; 69.9% in assay [4]; 55.1% in [5]; 45.7% in assay [6]. In addition, the growth in assay [7] is 70%; in assay [8], 67.3%; in assay [9] it was 39.2%; in assay [10], 76.9%; in assay [11] it was 78.4%; in [12], 64.1%. In addition, the growth in assay [13] is 66.7%; in assay [14] it was 40.7%; in [15] it was 81.1%; in assay [16], 68.5%; in assay [17], 50.5%; in assay [18] it was 50.5%. For the same molecule, the growth in [19] was 65.2%; in assay [20], 64.3%.
With `c1ccc2[nH]c(-c3ccc(-c4nccc5c4[nH]c4ccccc45)cc3)nc2c1`, the growth in [1] is 38.7%; in assay [2], 4.38% (active); in assay [3], 64.9%; in assay [4], 55.1%; in assay [5] it was 24.2%; in [6] it was 85.7%. For the same molecule, the growth was 62.6% in assay [7]; -24% (active) in assay [8]; 10.8% in assay [9]; 61.3% in assay [10]; 47.3% in [11]; 81.2% in assay [12]. For the same molecule, the growth in assay [13] is 60.9%; in assay [14], 89.2%; in [15] it was 73.5%; in [16], 71.7%; in assay [17] it was 81.9%; in [18] it was 68.7%. Further, the growth in assay [19] is 11.1%; in [20] it was 77.1%.
As to `Cn1cc(-c2csc(-c3cn(CCO)c4ccc(F)cc34)n2)c2cccnc21`, the growth is 41.5% in [1]; 18.2% in assay [2]; 46.4% in assay [3]; 69.6% in assay [4]; 49.3% in assay [5]; 44.6% in [6]. Besides, the growth is 62.9% in assay [7]; 52.4% in [8]; 44.8% in [9]; 74.4% in [10]; 52.2% in assay [11]; 57.4% in assay [12]. For the same molecule, the growth in assay [13] is 73.2%; in [14], 70.7%; in assay [15], 47.7%; in assay [16] it was 69.5%; in assay [17], 78.4%; in assay [18] it was 45.3%. For the same molecule, the figures for the growth in assay [19] and in assay [20] were 44.4% and 46.7%, respectively.
Take `Clc1ccc2c(NCCCn3cnc4c(N5CCCC5)nc(Cl)nc43)ccnc2c1`: the growth was 95.5% in assay [1]; 100% in assay [2]; 86.3% in assay [3]; 103% in [4]; 99.8% in assay [5]; 91.9% in [6]. For the same molecule, the growth was 99.7% in assay [7]; 101% in assay [8]; 90.2% in assay [9]; 107% in [10]; 89.6% in assay [11]; 96.4% in [12]. Also, the growth in assay [13] is 94.3%; in assay [14] it was 77.4%; in assay [15] it was 102%; in assay [16] it was 91.8%; in assay [17], 90.8%; in [18], 94.4%. Also, the growth was 104% in assay [19] and 92.3% in assay [20].
With `O=C(CSc1nnc(-c2ccc(Cl)c(Cl)c2)n1-c1ccccc1)Nc1ccc(C(=O)/C=C/c2ccc(Cl)cc2)cc1`, the growth was 92.3% in assay [1]; 85.9% in assay [2]; 69.9% in assay [3]; 94.1% in assay [4]; 84% in assay [5]; 62.5% in assay [6]. Moreover, the growth in assay [7] is 93.1%; in assay [8], 76.7%; in assay [9], 97.5%; in [10], 104%; in assay [11] it was 78.6%; in assay [12], 88.3%. The growth was 89.4% in [13]; 66.2% in assay [14]; 93.3% in [15]; 98% in assay [16]; 74.2% in assay [17]; 82.5% in [18]. In addition, the figures for the growth in assay [19] and in assay [20] were 83.7% and 80.5%, respectively.
